From the antibiotic and cytotoxicity screens of Wong et al. (2023)
The campaign covered roughly 39,000 compounds. About 1,500 (3.8%) were called active. The full list was thinned out, with actives kept by preference.

What follows are compounds tested on HSkMC (human skeletal muscle cells) (assay: cytotoxicity call (relative viability < 0.9)). Settings: 10 µM.

Compound | cytotoxicity call
C[C@H](CO)N1C[C@H](C)[C@H](CN(C)Cc2ccc(C(F)(F)F)cc2)Oc2ccc(NC(=O)Nc3ccc4c(c3)OCO4)cc2CC1=O | inactive
C[C@H]1CN([C@@H](C)CO)C(=O)c2cc(NC(=O)Nc3ccccc3)ccc2O[C@H]1CN(C)Cc1ccc(Cl)c(Cl)c1 | active
COc1ccccc1-c1cccc(-c2nc(C(=O)NCc3ccncc3)cc3c2[C@@H](CCO)N([S@](=O)C(C)(C)C)C3)c1 | inactive
Cc1ccc(S(=O)(=O)N(C)C[C@@H]2Oc3ccc(NC(=O)Nc4ccc(C(F)(F)F)cc4)cc3C(=O)N([C@H](C)CO)C[C@H]2C)cc1 | inactive
COc1cccc(S(=O)(=O)Nc2ccc3c(c2)[C@H]2C[C@@H](CC(=O)NCc4ccccc4F)O[C@@H](CO)[C@H]2O3)c1 | inactive
NC(=O)CNC(=O)c1cccc(Cl)c1 | inactive
COC(=O)Cn1c(=N)n(C)c2ccccc21 | inactive
Cc1noc(C)c1NC(=O)N(C)C[C@H]1OCCCC[C@H](C)Oc2ccc(NS(=O)(=O)c3ccc(F)cc3)cc2C(=O)N([C@@H](C)CO)C[C@H]1C | inactive
C[C@H](CO)N1C[C@H](C)[C@H](CN(C)C(=O)NC2CCCCC2)Oc2ccc(NC(=O)C3CC3)cc2CC1=O | inactive
Cc1noc(C)c1S(=O)(=O)Nc1ccc2c(c1)CC(=O)N([C@H](C)CO)C[C@H](C)[C@@H](CN(C)S(=O)(=O)c1cccs1)O2 | inactive
COc1ccc(S(=O)(=O)Nc2ccc3c(c2)C(=O)N([C@@H](C)CO)C[C@@H](C)[C@@H](CN(C)Cc2ccncc2)O3)cc1 | inactive
C[C@H]1CN([C@@H](C)CO)C(=O)Cc2cc(NC(=O)Nc3ccccc3)ccc2O[C@H]1CN(C)S(C)(=O)=O | inactive
Cc1ccc(S(=O)(=O)N(C)C[C@@H]2Oc3c(NC(=O)Nc4ccc(C(F)(F)F)cc4)cccc3C(=O)N([C@H](C)CO)C[C@H]2C)cc1 | inactive
C[C@H]1CN([C@@H](C)CO)C(=O)c2cccc(NC(=O)Nc3ccc4c(c3)OCO4)c2O[C@@H]1CN(C)Cc1ccc(C(F)(F)F)cc1 | inactive
Cc1ccc(S(=O)(=O)Nc2ccc3c(c2)C(=O)N([C@H](C)CO)C[C@H](C)[C@H](CN(C)Cc2ccc(Oc4ccccc4)cc2)O3)cc1 | inactive
Cc1ccc(S(=O)(=O)Nc2ccc3c(c2)C(=O)N([C@@H](C)CO)C[C@@H](C)[C@@H](CN(C)Cc2ccc(Cl)c(Cl)c2)OCCCC[C@@H](C)O3)cc1 | active
COCC#Cc1cnc2c(c1)C(=O)N([C@@H](C)CO)C[C@H](C)[C@H](CN(C)C(=O)Nc1ccccc1OC)O2 | inactive
C[C@@H]1CN([C@H](C)CO)C(=O)Cc2cc(NC(=O)Nc3ccc(F)cc3)ccc2O[C@H]1CN(C)Cc1ccc(Oc2ccccc2)cc1 | active
C[C@H]1CN([C@@H](C)CO)C(=O)Cc2cc(NC(=O)Nc3ccc(F)cc3)ccc2O[C@@H]1CN(C)Cc1ccc(C(F)(F)F)cc1 | inactive
CCOC(=O)CN1CCN(C=O)CC1 | inactive
C[C@@H]1CN([C@@H](C)CO)C(=O)Cc2cc(NC(=O)Nc3ccc(F)cc3)ccc2O[C@@H]1CN(C)Cc1ccc(Cl)c(Cl)c1 | active
NC1CCN(C(=O)c2c[nH]c3ccccc23)CC1 | inactive

Compound | cytotoxicity call
CC(C)NC(=O)N(C)C[C@@H]1Oc2ccc(NS(=O)(=O)c3ccccc3)cc2C(=O)N([C@@H](C)CO)C[C@@H]1C | inactive
C[C@H](CO)N1C[C@H](C)[C@H](CN(C)Cc2ccncc2)OCCCC[C@H](C)Oc2ccc(NC(=O)Cc3ccccc3)cc2C1=O | inactive
O=C(O)CCCCN(CCc1ccccc1OCc1ccc(CCc2ccccc2)cc1)Cc1ccc(C(=O)O)cc1 | inactive
C[C@H]1CN([C@@H](C)CO)C(=O)c2cc(NC(=O)CCC(F)(F)F)ccc2O[C@@H]1CN(C)C(=O)Nc1ccc(C(F)(F)F)cc1 | inactive
CC(C)NC(=O)N(C)C[C@H]1Oc2c(NC(=O)Nc3ccc4c(c3)OCO4)cccc2C(=O)N([C@H](C)CO)C[C@@H]1C | inactive
O=C(N[C@H](NC(=S)Nc1ccc(F)c([N+](=O)[O-])c1)C(Cl)(Cl)Cl)C(c1ccccc1)c1ccccc1 | active
NC1CCN(Cc2ccccc2)CC1 | inactive
CCS(=O)(=O)N1C[C@]2(CN(C2)C(=O)c2ccc3c(c2)OCO3)c2c(n(c3cc(ccc23)OC)C)[C@@H]1CO | inactive
C[C@H]1CC=CC[C@H](c2ccc3c(c2)OCO3)NC(=O)[C@@H](Cc2ccccc2)N(C)C(=O)c2ccccc2O1 | active
O=C1C=CC(O)(/C=C/C(=O)O[C@@H]2[C@@H](O)[C@H](Oc3ccc(O)cc3)O[C@H](CO)[C@H]2O)C=C1 | inactive
COc1ccc(CN(C)C[C@@H]2OCCCC[C@@H](C)Oc3ccc(NC(=O)Nc4c(C)noc4C)cc3C(=O)N([C@H](C)CO)C[C@@H]2C)cc1 | inactive
Oc1cccc(c1)/C/1=C/2\CC/C(=C(\c3cccc(c3)O)c3ccc([nH]3)/C(=C\3/C=CC(=N3)/C(=C\3/C=CC1=N3)c1cccc(c1)O)c1cccc(c1)O)N2 | active
CON(C)c1nc(Oc2ccc(=O)[nH]n2)nc(N(C)C)n1 | inactive
Cn1c(=O)c2c(ncn2C[C@@H](O)CO)n(C)c1=O | inactive
Cc1cc(C)c(/N=c2\scc(C)n2Cc2ccccc2)c(C)c1 | inactive
Cc1ccc(S(=O)(=O)Nc2ccc3c(c2)C(=O)N([C@@H](C)CO)C[C@H](C)[C@@H](CN(C)C(=O)Nc2ccc(F)cc2)OCCCC[C@@H](C)O3)cc1 | inactive
Cc1noc(C)c1NC(=O)Nc1cccc2c1O[C@@H](CN(C)C(=O)Nc1cccc3ccccc13)[C@@H](C)CN([C@H](C)CO)C2=O | inactive
Cc1noc(C)c1S(=O)(=O)Nc1ccc2c(c1)C(=O)N([C@H](C)CO)C[C@@H](C)[C@@H](CN(C)C)OCCCC[C@H](C)O2 | inactive
COc1ccc(C[C@H](NC(=O)[C@H](C)NC(=O)CN2CCOCC2)C(=O)N[C@@H](Cc2ccccc2)C(=O)[C@@]2(C)CO2)cc1 | active
C[C@@H]1CCCCO[C@@H](CN(C)Cc2ccc(C(F)(F)F)cc2)[C@H](C)CN([C@H](C)CO)C(=O)c2cc(NC(=O)NC3CCCCC3)ccc2O1 | inactive
C[C@@H]1CCCCO[C@H](CN(C)S(=O)(=O)c2ccccc2)[C@H](C)CN([C@@H](C)CO)C(=O)c2cc(NC(=O)Nc3cccc4ccccc34)ccc2O1 | inactive
C[C@@H]1CN([C@H](C)CO)C(=O)c2cc(NS(=O)(=O)c3ccc(Cl)cc3)ccc2O[C@H]1CN(C)Cc1ccc(C(=O)Nc2ccccc2N)cc1 | inactive

Compound | cytotoxicity call
C[C@@H]1CN([C@H](C)CO)C(=O)Cc2cc(NC(=O)Nc3ccc(C(F)(F)F)cc3)ccc2O[C@H]1CN(C)Cc1ccc(C(F)(F)F)cc1 | active
CC(C)NC(=O)N(C)C[C@@H]1Oc2c(NC(=O)NC3CCCCC3)cccc2C(=O)N([C@@H](C)CO)C[C@@H]1C | inactive
O=C1NCCCc2occc21 | inactive
C[C@H](CO)N1C[C@H](C)[C@@H](CN(C)C(=O)NC2CCCCC2)OCCCC[C@H](C)Oc2ccc(NC(=O)C3CCCCC3)cc2C1=O | inactive
CC(=O)N[C@H]1[C@H](O[C@H]2CC[C@]3(C)[C@H]4CC=C5[C@@H]6CC(C)(C)CC[C@]6(C(=O)O[C@H]6OC[C@@H](O)[C@@H](O)[C@@H]6O)[C@@H](O)C[C@@]5(C)[C@]4(C)CC[C@H]3C2(C)C)O[C@H](CO[C@H]2OC[C@@H](O)[C@@H](O[C@H]3OC[C@@H](O)[C@@H](O)[C@@H]3O)[C@@H]2O)[C@@H](O[C@@H]2O[C@@H](C)[C@H](O)[C@@H](O)[C@H]2O[C@@H]2O[C@@H](C)[C@H](O)[C@@H](O)[C@H]2O)[C@@H]1O | inactive
COc1cccc(C(=O)Nc2ccc3c(c2)C(=O)N(C)[C@H]2CC[C@H](CC(=O)Nc4ccc5c(c4)CCCC5)O[C@@H]2CO3)c1 | inactive
CCN1CCO[C@@]2(O)C=CC(=O)C=C12 | inactive
CCNC(=O)C[C@@H]1C=C[C@H](NC(=O)C2CCOCC2)[C@@H](CO)O1 | inactive
C[C@@H]1CN([C@H](C)CO)C(=O)Cc2cc(NC(=O)Cc3cn(C)c4ccccc34)ccc2O[C@@H]1CN(C)Cc1ccc(Cl)c(Cl)c1 | inactive
COCc1cn(CC[C@@H]2CC[C@@H](NC(=O)CCN3CCCCC3)[C@@H](CO)O2)nn1 | inactive
COc1c(C)cccc1C(=O)N1CC[C@H](c2nn(CCN)c3ncccc23)C1 | inactive
COCC#Cc1ccc2c(c1)O[C@H](CN(C)S(=O)(=O)c1cccc(F)c1)[C@H](C)CN([C@H](C)CO)S2(=O)=O | inactive
CN1CCN(S(C)(=O)=O)CC1 | inactive
C[C@H](CO)N1C[C@H](C)[C@@H](CN(C)Cc2ccc(Oc3ccccc3)cc2)Oc2ccc(NS(=O)(=O)c3ccccc3)cc2C1=O | inactive
CC(C)(C)[S@](=O)N1Cc2cc(C(=O)N3CCCCC3)nc(-c3cccc(C4=CCCC4)c3)c2[C@@H]1CCO | inactive
C[C@H]1CN([C@@H](C)CO)C(=O)Cc2cc(NC(=O)Nc3ccc(C(F)(F)F)cc3)ccc2O[C@@H]1CN(C)C(=O)Nc1ccc(C(F)(F)F)cc1 | inactive
C[C@@H]1CN([C@H](C)CO)C(=O)c2cc(NC(=O)Nc3ccc(F)cc3)ccc2O[C@@H](C)CCCCO[C@H]1CN(C)Cc1ccccc1 | active
Cc1coc2c1C(=O)C(=O)c1c-2ccc2c1CCCC2(C)C | active
COc1ccc(NC(=O)Nc2ccc3c(c2)C(=O)N([C@H](C)CO)C[C@H](C)[C@@H](CN(C)Cc2ccc(Cl)c(Cl)c2)OCCCC[C@H](C)O3)cc1 | inactive
C[C@@H]1CN([C@@H](C)CO)C(=O)Cc2cc(NC(=O)Nc3ccc(F)cc3)ccc2O[C@H]1CN(C)Cc1ccc(-c2ccccc2)cc1 | inactive
C[C@H](CO)N1C[C@H](C)[C@H](CN(C)Cc2ccc(Oc3ccccc3)cc2)Oc2ccc(NC(=O)Nc3ccccc3)cc2CC1=O | inactive
